These results are taken from PubChem BioAssay AID2781 (National Center for Advancing Translational Sciences (NCATS), 2010).

The target of the assay is Menin (Homo sapiens) (UniProt O00255). The assay can be described thus: Confirmation of Inhibitors Targeting the Menin-MLL Interaction in MLL Related Leukemias: NMR spectroscopy to verify direct binding of compounds to menin. Particulars: purified menin, NMR STD binding, 100 uM. The source says: qHTS Assay for Inhibitors Targeting the Menin-MLL Interaction in MLL Related Leukemias NIH Chemical Genomics Center [NCGC] NIH Molecular Libraries Probe Centers Network [MLPCN] MLPCN Grant: MH084875-01A1 Assay Submitter (PI): Jolanta Grembecka, Tomasz Cierpicki, University of Virginia Translocations of the MLL (Mixed Lineage Leukemia) gene are frequently found in human leukemias affecting both children and adults. Fusion of MLL to one of more than 60 genes results in generation of oncogenic proteins upregulating Hox genes, which are vital to blood cell development. Patients harboring fusion of the MLL gene suffer from aggressive leukemias and respond poorly to available therapies. All of the oncogenic fusion proteins have a preserved N-terminal fragment of MLL that has been identified to interact with menin. It has been recently discovered that association with menin is critical to the leukemogenic activity of the MLL fusion oncoproteins. Selective targeting of the menin-MLL interaction could provide an attractive therapeutic approach to develop novel drugs for MLL-related leukemias. Small molecules blocking the menin-MLL interaction should reverse the oncogenic potential of MLL fusion proteins. We have developed and optimized a fluorescence polarization-based assay for the identification of Menin-MLL inhibitors. The assay was run employing two different MLL-derived peptides. […]

Structures are written as SMILES. Active and inactive are the calls of the source.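 How the source made its calls: active means compound whose NMR saturation transfer difference test with menin is positive, showing direct binding to the protein; inactive means the rest.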

Sequence of Menin (Homo sapiens) (O00255 whole entry, looked up, the tested form may be a part): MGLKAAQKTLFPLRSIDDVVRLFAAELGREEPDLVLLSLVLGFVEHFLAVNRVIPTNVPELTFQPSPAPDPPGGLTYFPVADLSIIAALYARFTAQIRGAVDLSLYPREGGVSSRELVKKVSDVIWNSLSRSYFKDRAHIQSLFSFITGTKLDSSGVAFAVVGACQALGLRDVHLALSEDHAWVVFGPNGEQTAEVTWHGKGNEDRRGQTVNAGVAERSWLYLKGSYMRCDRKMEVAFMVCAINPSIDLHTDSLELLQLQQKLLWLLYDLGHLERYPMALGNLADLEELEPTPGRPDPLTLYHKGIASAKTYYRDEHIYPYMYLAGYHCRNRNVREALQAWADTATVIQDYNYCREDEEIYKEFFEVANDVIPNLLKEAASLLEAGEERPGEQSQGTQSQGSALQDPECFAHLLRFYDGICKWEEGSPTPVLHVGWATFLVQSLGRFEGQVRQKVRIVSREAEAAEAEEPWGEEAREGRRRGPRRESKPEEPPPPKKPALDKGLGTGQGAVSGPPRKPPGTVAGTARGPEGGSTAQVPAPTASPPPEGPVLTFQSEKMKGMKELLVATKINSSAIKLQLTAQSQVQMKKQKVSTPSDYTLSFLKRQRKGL

In the case of `CCCCn1c(=O)c(C(=O)Nc2ccsc2C(=O)OC)c(O)c2ccccc21`, the outcome was “inactive; negative”.
The same measure for `c1cc2cc(c1)C[n+]1ccc(c3ccccc31)NCc1ccc(cc1)CNc1cc[n+](c3ccccc13)C2`: “inactive; negative”.
